Test results from PubChem BioAssay (NCI).
About 79,000 compounds went through this panel and 15% of them were active in at least one assay; those are over-represented in the sample as a whole. The source made the active and inactive calls. No stated cut-off is given here; in the data, active means growth inhibition above about 70%; inactive means the rest.

How the values were obtained:
[1] = NCI Yeast Anticancer Drug Screen. Data for the wt1 strain (AID 149);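 further: 0% = growth of vehicle-treated wt1 cultures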; settings: S. cerevisiae wt1 strain (SPY 50644) growth inhibition, stronger effect = higher value
How it was run: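 wt1 yeast, compound-treated; % growth inhibition vs vehicle control.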

[2] = NCI Yeast Anticancer Drug Screen. Data for the rad50EPP+ strain (AID 151);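 further: 0% = growth of vehicle-treated control cultures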; settings: S. cerevisiae rad50 mutant strain, stronger effect = higher value
How it was run: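 Yeast strain carrying rad50 alteration (rad50EPP+) exposed to compounds; growth inhibition measured relative to vehicle-treated controls.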

[3] = NCI Yeast Anticancer Drug Screen. Data for the rad50 strain (AID 155);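 further: 0% = growth of vehicle-only cultures of the same strain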; settings: S. cerevisiae rad50 strain growth inhibition, stronger effect = higher value
How it was run: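 Genetically altered yeast (DNA repair pathway); compound treatment; growth inhibition vs vehicle ctrl.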

[4] = NCI Yeast Anticancer Drug Screen. Data for the mec2-1 strain (AID 157); settings: S. cerevisiae mec2-1 strain, stronger effect = higher value
How it was run: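 mec2-1 yeast strain, carrying an alteration in DNA damage repair or cell cycle control, was exposed to compounds; growth inhibition was measured relative to vehicle-treated controls.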

[5] = NCI Yeast Anticancer Drug Screen. Data for the sgs1 mgt1 strain (AID 161);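 further: 0% = growth of cultures given vehicle only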; settings: S. cerevisiae sgs1 mgt1 strain, stronger effect = higher value
How it was run: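 Compounds are added to genetically altered yeast, and growth is compared with cultures given vehicle alone to give percent inhibition.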

[6] = NCI Yeast Anticancer Drug Screen. Data for the cln2 rad14 strain (AID 165);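 further: 0% = growth equal to vehicle treated cultures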; settings: S. cerevisiae cln2 rad14 strain, stronger effect = higher value
How it was run: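 Yeast carrying cln2 and rad14 alterations (cell cycle control and DNA damage repair) were exposed to compounds. Growth inhibition was measured against vehicle-treated controls.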

[7] = NCI Yeast Anticancer Drug Screen. Data for the bub3 strain (AID 167); settings: S. cerevisiae bub3 mutant strain, stronger effect = higher value
How it was run: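 Yeast carrying a defined mutation is treated with each compound, and growth is compared with that of vehicle-exposed cells to give inhibition.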

[8] = NCI Yeast Anticancer Drug Screen. Data for the wt2 strain (AID 169);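 further: 0% = growth of vehicle-treated yeast cultures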; settings: S. cerevisiae wt2 strain growth inhibition, stronger effect = higher value
How it was run: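 Yeast cells were exposed to test compounds, and growth inhibition was measured relative to vehicle-treated controls.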

[9] = NCI Yeast Anticancer Drug Screen. Data for the mlh1 strain (AID 171);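 further: 0% = growth of vehicle-treated control cultures of the same strain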; settings: S. cerevisiae mlh1 strain growth inhibition, stronger effect = higher value
How it was run: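 Yeast carrying a defined genetic alteration in DNA damage repair or cell cycle control were exposed to test compounds. Growth inhibition was measured relative to vehicle-treated controls.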

[10] = NCI Yeast Anticancer Drug Screen. Data for the sgs1 strain (AID 173);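 further: 0% = growth of vehicle-only control cultures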; settings: S. cerevisiae sgs1 mutant, stronger effect = higher value
How it was run: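 Yeast mutant strains carrying defined defects in DNA damage repair or cell cycle control were exposed to test compounds. Growth inhibition was scored against vehicle-treated controls.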

[11] = NCI Yeast Anticancer Drug Screen. Data for the mlh1 rad18 strain (AID 175); settings: S. cerevisiae mlh1 rad18 strain growth inhibition, stronger effect = higher value
How it was run: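 Growth inhibition of the yeast strain was measured after compound exposure and expressed relative to vehicle-treated controls. The strain carries defined defects in DNA damage repair.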

[12] = NCI Yeast Anticancer Drug Screen. Data for the rad18 strain (AID 177); settings: S. cerevisiae rad18 mutant growth inhibition, stronger effect = higher value
How it was run: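 Yeast carrying a defined DNA damage repair alteration were exposed to compounds. Growth inhibition was expressed relative to vehicle-treated controls.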

[13] = NCI Yeast Anticancer Drug Screen. Data for the rad14 strain (AID 159);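 further: 0% = growth of vehicle-treated control cultures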; settings: S. cerevisiae rad14 strain growth inhibition, stronger effect = higher value
How it was run: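 Test compounds were applied to a repair-deficient yeast strain. Its growth was then compared with that of cultures given vehicle alone, and inhibition was expressed relative to those controls.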

[14] = NCI Yeast Anticancer Drug Screen. Data for the CLN2oe strain (AID 163);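 further: 0% = growth of vehicle-only control cultures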; settings: S. cerevisiae CLN2oe strain, stronger effect = higher value
How it was run: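 Yeast cells carrying a defined cell-cycle control alteration were exposed to test compounds. Growth inhibition was scored against vehicle-treated control cultures.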

[15] = at 5.0 µM (retest, dose inferred, filed as 0.5)
[16] = at 50.0 µM (retest, dose inferred, filed as 5.0)

Measured: growth inhibition

O=S(=O)(O)c1ccc2c(N=Nc3c(O)ccc4ccccc34)cccc2c1
inactive: [1]; at 1.2 µM 0% | [1]; at 3.7 µM 1% | [1]; at 11.0 µM 21% | [1]; at 33.0 µM 50% | [2]; at 1.2 µM -3% | [2]; at 3.7 µM -1% | [2]; at 11.0 µM 17% | [2]; at 33.0 µM 35% | [2]; at 100.0 µM 39% | [3]; at 1.2 µM 4% | [3]; at 3.7 µM 14% | [3]; [15] 26% | [3]; at 11.0 µM 56% | [4]; at 1.2 µM 1% | [4]; at 3.7 µM 6% | [4]; [15] 3% | [4]; at 11.0 µM 20% | [4]; at 33.0 µM 38% | [4]; [16] 48% | [5]; [15] -1% | [6]; [15] 0% | [6]; [16] -11% | [6]; at 50.0 µM 32.5% | [7]; at 1.2 µM -2% | [7]; at 3.7 µM -1% | [7]; [15] 0% | [7]; at 11.0 µM 23% | [7]; at 33.0 µM 59% | [7]; [16] 55% | [8]; at 1.2 µM -1% | [8]; at 3.7 µM 0% | [8]; at 11.0 µM 13% | [8]; at 33.0 µM 37% | [9]; at 1.2 µM 4% | [9]; at 3.7 µM 4% | [9]; at 11.0 µM 17% | [9]; at 33.0 µM 4% | [10]; at 1.2 µM 2% | [10]; at 3.7 µM 11% | [10]; at 11.0 µM 47% | [10]; at 33.0 µM 67% | [11]; [15] 9% | [12]; at 1.2 µM 4% | [12]; at 3.7 µM 33%
active: [1]; at 100.0 µM 71% | [3]; at 33.0 µM 71% | [3]; [16] 82% | [3]; at 50.0 µM 91.8% | [3]; at 100.0 µM 85% | [4]; at 50.0 µM 83.3% | [4]; at 100.0 µM 84% | [5]; [16] 70% | [5]; at 50.0 µM 83.2% | [7]; at 50.0 µM 93.8% | [7]; at 100.0 µM 75% | [8]; at 100.0 µM 74% | [9]; at 100.0 µM 70% | [10]; at 100.0 µM 77% | [11]; [16] 80% | [11]; at 50.0 µM 87.9% | [12]; at 11.0 µM 77% | [12]; at 33.0 µM 87% | [12]; at 100.0 µM 92%

COc1ccc(CCN2C(=O)C=CC2=O)cc1OC
inactive: [1]; at 1.2 µM -1% | [1]; at 3.7 µM 7% | [1]; at 11.0 µM 62% | [2]; at 1.2 µM 7% | [2]; at 3.7 µM 50% | [3]; at 1.2 µM 4% | [3]; at 3.7 µM 18% | [3]; [15] 27% | [3]; at 11.0 µM 67% | [3]; [16] 51% | [4]; at 1.2 µM 5% | [4]; at 3.7 µM 38% | [4]; [15] 43% | [4]; [16] 42% | [13]; at 1.2 µM -10% | [13]; at 3.7 µM 3% | [13]; at 11.0 µM 63% | [14]; at 1.2 µM 17% | [14]; at 3.7 µM 33% | [7]; at 1.2 µM 15% | [7]; at 3.7 µM 43% | [8]; at 1.2 µM -21% | [8]; at 3.7 µM 5% | [8]; at 11.0 µM 48% | [9]; at 1.2 µM -19% | [9]; at 3.7 µM 4% | [9]; at 11.0 µM 53% | [10]; at 1.2 µM 1% | [10]; at 3.7 µM 5% | [10]; at 11.0 µM 38% | [11]; [15] 23% | [11]; [16] 44% | [12]; at 1.2 µM -2% | [12]; at 3.7 µM 15% | [12]; at 11.0 µM 64%
active: [1]; at 33.0 µM 99% | [1]; at 100.0 µM 99% | [2]; at 11.0 µM 82% | [2]; at 33.0 µM 96% | [2]; at 100.0 µM 98% | [3]; at 33.0 µM 98% | [3]; at 50.0 µM 83.2% | [3]; at 100.0 µM 98% | [4]; at 11.0 µM 79% | [4]; at 33.0 µM 100% | [4]; at 50.0 µM 92.3% | [4]; at 100.0 µM 100% | [13]; at 33.0 µM 99% | [13]; at 100.0 µM 99% | [5]; [15] 74% | [5]; [16] 98% | [14]; at 11.0 µM 81% | [14]; at 33.0 µM 99% | [14]; at 100.0 µM 99% | [6]; [15] 78% | [6]; [16] 99% | [7]; [15] 97% | [7]; at 11.0 µM 88% | [7]; at 33.0 µM 99% | [7]; [16] 97% | [7]; at 100.0 µM 99% | [8]; at 33.0 µM 99% | [8]; at 100.0 µM 99% | [9]; at 33.0 µM 99% | [9]; at 100.0 µM 98% | [10]; at 33.0 µM 98% | [10]; at 100.0 µM 98% | [11]; at 50.0 µM 84.4% | [12]; at 33.0 µM 98% | [12]; at 100.0 µM 98%

COC(=O)C1(N2CCOCC2)CCC([C@@H](c2ccccc2)C(C)[N+](=O)[O-])C1 (stereo partly specified)
active: [2]; at 100.0 µM 86% | [3]; at 100.0 µM 94% | [12]; at 100.0 µM 82%
inactive: [1]; at 1.2 µM -3% | [1]; at 3.7 µM -2% | [1]; at 11.0 µM -2% | [1]; at 33.0 µM -3% | [1]; at 100.0 µM 4% | [2]; at 1.2 µM 2% | [2]; at 3.7 µM 3% | [2]; at 11.0 µM 15% | [2]; at 33.0 µM 54% | [3]; at 1.2 µM 0% | [3]; at 3.7 µM 2% | [3]; [15] 11% | [3]; at 11.0 µM 17% | [3]; at 33.0 µM 43% | [3]; [16] -3% | [3]; at 50.0 µM 57.2% | [4]; at 1.2 µM -3% | [4]; at 3.7 µM 1% | [4]; [15] 0% | [4]; at 11.0 µM 4% | [4]; at 33.0 µM 4% | [4]; [16] 2% | [4]; at 50.0 µM 26.4% | [4]; at 100.0 µM 34% | [13]; at 1.2 µM 1% | [13]; at 3.7 µM 1% | [13]; at 11.0 µM 6% | [13]; at 33.0 µM 9% | [13]; at 100.0 µM 39% | [5]; [15] 0% | [5]; [16] -2% | [5]; at 50.0 µM 20.6% | [14]; at 1.2 µM -9% | [14]; at 3.7 µM -4% | [14]; at 11.0 µM -10% | [14]; at 33.0 µM -3% | [14]; at 100.0 µM 9% | [6]; [15] -1% | [6]; [16] -2% | [6]; at 50.0 µM 8.15% | [7]; at 1.2 µM -1% | [7]; at 3.7 µM -12% | [7]; [15] 1% | [7]; at 11.0 µM -8% | [7]; at 33.0 µM -13% | [7]; [16] -29% | [7]; at 50.0 µM -2.55% | [7]; at 100.0 µM 24% | [8]; at 1.2 µM -2% | [8]; at 3.7 µM -3% | [8]; at 11.0 µM -4% | [8]; at 33.0 µM -4% | [8]; at 100.0 µM 11% | [9]; at 1.2 µM -3% | [9]; at 3.7 µM -2% | [9]; at 11.0 µM 1% | [9]; at 33.0 µM 3% | [9]; at 100.0 µM 25% | [10]; at 1.2 µM -1% | [10]; at 3.7 µM -1% | [10]; at 11.0 µM 1% | [10]; at 33.0 µM 7% | [10]; at 100.0 µM 49% | [11]; [15] 3% | [11]; [16] 3% | [11]; at 50.0 µM 27.5% | [12]; at 1.2 µM 1% | [12]; at 3.7 µM 2% | [12]; at 11.0 µM 6% | [12]; at 33.0 µM 14%
